For 31 compounds, Inhibition results are on record in ChEMBL document CHEMBL1157539, “Thousands of chemical starting points for antimalarial lead identification” (Nature, 2010).

Holding throughout (assay type): functional
In experiment [1] the test system is Plasmodium falciparum. The experiment is described as follows: GSK_TCMDC: Inhibition of Plasmodium falciparum 3D7 in whole red blood cells, using parasite LDH activity as an index of growth. Test compounds present at 2uM.
Experiment [2] concerns Plasmodium falciparum. The experiment in a line: GSK_TCMDC: Inhibition of Plasmodium falciparum Dd2 in whole red blood cells, using parasite LDH activity as an index of growth. Test compounds present at 2uM.
The subject of experiment [3] is HepG2. The experiment is described as follows: GSK_TCMDC: Percent inhibition of human HepG2 cell line. Test compounds present at 10uM.

SMILES strings stand for the structures.

Consider `COc1cc(-c2nc(-c3ccc(C(=O)c4ccc(F)cc4)cc3)c(-c3ccccc3)[nH]2)cc(OC)c1O`, for which the results for the Inhibition in experiment [1], in experiment [2] and in experiment [3] were 100%, 100% and 0%, respectively.
Take `COc1ccc(CCNC(=O)c2ccc(-n3cc(NC(=O)c4cccnc4)cn3)cc2)cc1OC`: the Inhibition (as a rule, the change of the read-out against control, counted positive when it falls) in experiment [1] is on record as 90%; in experiment [2], 89%; in experiment [3], 17%.
Consider `CCN(CCO)CCc1cccc(Nc2nccc(-c3c(-c4ccc(NC(=O)C(C)(C)C)cc4)nn4ccccc34)n2)c1.Cl`, for which the Inhibition was determined as 100% in experiment [1], 96% in experiment [2] and 62% in experiment [3].
With `NCC1CCCN1Cc1ccc(-c2ccc(-c3nc4cc(C(F)(F)F)ccc4[nH]3)s2)cc1.O=C(O)C(F)(F)F` (stereo not drawn), the Inhibition in experiment [1] is listed as 100%; in experiment [2] it was 97%; in experiment [3], 31%.
The like results for `COc1c(C2CCN(CCCCNC(=O)c3ccc(-c4ccc(Cl)cc4)c(OCCN(C)C)c3)CC2)ccc2c1CCCC2` were, in that order, 100%, 86% and 100%.
As to `CC(=O)c1cccc(NC(=O)NC2CCN(CCCCCNC(=O)/C=C/c3ccc(Cl)c(Cl)c3)CC2)c1`, the values for the Inhibition in experiment [1], in experiment [2] and in experiment [3] were 94%, 1% and 7%, respectively.
The like results for `Cc1cc(-c2nc3ccc(C(=O)NCc4ccccc4)cc3n2C2CCN(C(=O)c3ccc(-c4ccccc4)cc3)CC2)ccn1` were, in that order, 95%, 97% and 36%.
Consider `Cc1ccc(C(C)C)c(Oc2ccc3nc(N)nc(N)c3c2)c1`, for which the Inhibition stood at 96% in experiment [1], 33% in experiment [2] and 61% in experiment [3].
Taken in the same sequence, the figures for `COc1cccc(C(=O)Nc2ccc(Nc3nc(C)cc(N(C)C)n3)cc2)c1` were 92%, 33% and 1%.
Taken in the same sequence, the figures for `COc1cc2nc(NCCc3ccccc3)nc(NCc3cc(C)no3)c2cc1OC` were 99%, 100% and 5%.
Turning to `CCCCN(Cc1cc(Cl)c(OCC)c(OC)c1)c1ccc(C(O)(C(F)(F)F)C(F)(F)F)cc1.O=C(O)C(F)(F)F`, the figures for the Inhibition in experiment [1], in experiment [2] and in experiment [3] were 92%, 97% and 5%, respectively.
The like results for `Cc1cc(CN2CC[C@H](NC(=O)c3ccc(Cl)c(Cl)c3)C2)ccc1OC1CCN(C)C1.O=C(O)C(F)(F)F` (stereo partly drawn) were, in that order, 100%, 24% and 71%.
As for `CN(C)CCOc1cccc(-c2cnc(N)c(-c3nc4cc(S(C)(=O)=O)ccc4[nH]3)c2)c1.O=C(O)C(F)(F)F`, the results for the Inhibition in experiment [1], in experiment [2] and in experiment [3] were 100%, 82% and 39%, respectively.
As for `Br.CCc1ccc(OCCCON2C(=N)N=C(N)NC2(C)C)cc1`, the Inhibition in experiment [1] was determined as 95%; in experiment [2], 95%; in experiment [3] it was 64%.
For `CC(=O)c1c[nH]c(C(=O)Nc2ccc(-c3cn4ccccc4n3)cc2)c1`, the Inhibition in experiment [1] stood at 98%; in experiment [2], 95%; in experiment [3] it was 20%.
Taken in the same sequence, the figures for `O=C(NC1CCN(Cc2ccccc2)CC1)c1cc(-c2ccncc2)c(-c2ccc(Cl)c(O)c2)o1.O=C(O)C(F)(F)F` were 100%, 86% and 9%.
Regarding `CCN(CC)S(=O)(=O)c1ccc(CCOCCCCCNCC(O)c2cc(Cl)c(N)c(Cl)c2)s1.O=C(O)/C=C/C(=O)O` (stereo not drawn), the Inhibition is listed as 96% in experiment [1], 80% in experiment [2] and 35% in experiment [3].
Taken in the same sequence, the figures for `Nc1ncc(-c2cn[nH]c2)cc1-c1nc2ccc(Cl)cc2[nH]1` were 100%, 100% and 46%.
On to `O=C(Nc1ccc(C(F)(F)F)cc1)c1cccc(S(=O)(=O)NC2CCN(Cc3ccccc3)C2)c1.O=C(O)C(F)(F)F` (stereo not drawn), for which the figures for the Inhibition in experiment [1], in experiment [2] and in experiment [3] were 88%, 0% and 39%, respectively.
Taken in the same sequence, the figures for `Cl.O=C(NCCCCN1CCC(O)(c2ccc3c(c2)OCO3)CC1)c1ccc(NC(=O)c2ccc(Cl)cc2)cc1` were 86%, 6% and 15%.
The like results for `Cc1cc(NCc2ccc(F)cc2)nc2cc(O)ccc12` were, in that order, 98%, 85% and 14%.
Taken in the same sequence, the figures for `CNc1ccc(CNCc2cccc(-c3ccc(-c4nc5cc(C(F)(F)F)ccc5[nH]4)cc3)c2)cc1.O=C(O)C(F)(F)F` were 100%, 100% and 21%.
Take `COc1cc(NC(=O)c2c(-c3c(Cl)cccc3Cl)noc2C)c(OC)cc1Cl`: the Inhibition in experiment [1] is on record as 85%; in experiment [2], 67%; in experiment [3] it was 4%.
Regarding `O=C(Nc1ccccc1)Nc1ccc(-c2cccc(-c3nc4cc(C(F)(F)F)ccc4[nH]3)c2)cc1`, the Inhibition in experiment [1] came to 100%; in experiment [2] it was 73%; in experiment [3] it was 59%.
Taken in the same sequence, the figures for `COc1cc(NC2CCCC(NCc3cn(S(=O)(=O)c4ccccc4)c4ccccc34)C2)nc2ccccc12` (stereo not drawn) were 100%, 61% and 4%.
Taken in the same sequence, the figures for `N[C@@H](Cc1cc(I)c(Oc2ccc(O)c(C(=O)O)c2)c(I)c1)C(=O)O` were 97%, 21% and 57%.
As for `CC(C)CCN1CCCN(Cc2ccc(C(=O)Nc3ccc(F)c(F)c3)cc2)CC1.O=C(O)C(F)(F)F`, the Inhibition in experiment [1] amounted to 88%; in experiment [2] it was 27%; in experiment [3] it was 36%.
Consider `CCCC(C)Nc1nc(C)cc(N[C@@H](CC(C)C)C(=O)NCCc2ccccc2)n1.O=C(O)C(F)(F)F` (stereo partly drawn), for which the Inhibition in experiment [1] was 96%; in experiment [2], 51%; in experiment [3] it was 9%.
With `CN1CCN(c2cc3c(cc2Br)CCN3C(=O)Nc2ccc(-c3cnc4ccccc4c3)cc2)CC1`, the Inhibition in experiment [1] turned out to be 99%; in experiment [2], 79%; in experiment [3], 100%.
Taken in the same sequence, the figures for `CC(C)CC(=O)Nc1cc(=O)[nH]c2nc(-c3ccccc3)nn12` were 89%, 85% and 0%.
With `COc1ccc2nc(C)cc(Nc3ccc(Oc4ccc(Br)c5ccccc45)c(Cl)c3)c2c1`, the Inhibition in experiment [1], in experiment [2] and in experiment [3] was 100% throughout.
